Test results reported in PubChem BioAssay AID588579 (National Center for Advancing Translational Sciences (NCATS), 2011).
Where “and” joins values, the source holds several entries; their conditions need not be identical. Equal entries are not always repeated. In all, about 400,000 compounds went through this assay and about 2,200 (0.55%) were called active. Roughly 1% stayed inconclusive and do not appear here. What follows is part of a selection rich in actives, with near analogues and random picks from the rest. A number with no mark means an inactive call. Calls follow the shape of the dose curve; as a rule, active = well fitted inhibition curve with a large enough effect; inconclusive = small, poorly fitted or top-dose-only effect, or another doubt; inactive = no such curve, though single readings can be large or run the other way.

What follows are compounds tested against DNA polymerase kappa (Homo sapiens) (UniProt Q9UBT6) (assay: qHTS for Inhibitors of Polymerase Kappa). Details: purified Pol kappa, fluorescent DNA synthesis assay, 10 min; series mostly up to 107 µM; activity, negative = inhibition: at the top concentration.
Method: The processing and repair of DNA interstrand crosslinks (ICL) in eukaryotic cells are extremely complex, potentially involving multiple DNA repair and damage tolerance pathways, including homologous recombination, nucleotide excision repair, translesion synthesis (TLS), and cell cycle checkpoints.
To that end, in a collaboration between the Oregon Health & Science University and the NIH Chemical Genomics Center a 1536-well high-throughput screen was developed. This fluorescent screen was assayed against the NIH Molecular Libraries Small Molecule Repository (MLSMR) to discover inhibitors of Pol Kappa.
NIH Chemical Genomics Center [NCGC]
NIH Molecular Libraries Probe Centers Network [MLPCN]
Assay Submitter (PI): Stephen Lloyd, Oregon Health & Science University
Three microliters of reagents (buffer in column 3 and 4 as negative control and 10 nM Pol kappa in columns 1, 2, and 5-48) were dispensed into a 1536-well black solid-bottom plate. Compounds (23 nL) were transferred via Kalypsys pin tool equipped with 1536-pin array. The plates were then incubated for 15 min at room temperature, and 1 uL substrate (50 nM final concentration) were then added to start the reaction and kinetically read twice at 0 min and 10 min on the Viewlux reader
% is scaled to controls: 0 for no effect and ±100 for the full control effect; potency is read from the fitted curve at half-maximal effect.

Sequence of DNA polymerase kappa (Homo sapiens) (Q9UBT6 whole entry, looked up): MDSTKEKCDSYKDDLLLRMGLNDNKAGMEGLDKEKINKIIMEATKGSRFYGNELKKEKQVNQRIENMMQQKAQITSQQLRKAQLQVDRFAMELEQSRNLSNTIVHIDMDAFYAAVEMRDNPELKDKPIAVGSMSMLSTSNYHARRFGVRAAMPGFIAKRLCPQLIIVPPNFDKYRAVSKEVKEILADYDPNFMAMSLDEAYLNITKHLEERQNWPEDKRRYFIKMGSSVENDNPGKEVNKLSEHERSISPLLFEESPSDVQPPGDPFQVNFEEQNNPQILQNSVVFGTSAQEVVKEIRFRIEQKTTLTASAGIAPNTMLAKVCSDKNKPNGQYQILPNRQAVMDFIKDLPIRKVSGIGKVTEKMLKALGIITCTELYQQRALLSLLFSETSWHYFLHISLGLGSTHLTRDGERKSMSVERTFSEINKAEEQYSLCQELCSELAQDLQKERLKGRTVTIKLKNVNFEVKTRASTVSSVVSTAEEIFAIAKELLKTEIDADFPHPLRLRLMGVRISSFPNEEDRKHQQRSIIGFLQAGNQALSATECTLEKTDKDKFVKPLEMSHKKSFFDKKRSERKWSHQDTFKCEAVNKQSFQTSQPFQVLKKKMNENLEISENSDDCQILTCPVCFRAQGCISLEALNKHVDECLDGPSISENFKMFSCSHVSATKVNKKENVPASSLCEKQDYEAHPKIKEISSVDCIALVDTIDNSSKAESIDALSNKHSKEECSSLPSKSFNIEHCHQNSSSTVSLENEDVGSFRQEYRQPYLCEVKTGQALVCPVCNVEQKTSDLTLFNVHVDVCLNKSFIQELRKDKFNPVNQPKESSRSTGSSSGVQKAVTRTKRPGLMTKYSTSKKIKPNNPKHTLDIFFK

Row | Compound | Potency | activity, negative = inhibition
1 | Cc1ccc(/C=C/C(=O)OCC(=O)NCc2ccc(Cl)cc2)o1 |  | -13.3%
2 | Cc1ccc(/C=C/C(=O)Nc2ccc([N+](=O)[O-])c(NC(=O)/C=C/c3ccc(C)o3)c2)o1 | 28.2 µM (active) | 
3 | Cc1ccccc1NC(=O)CN1C(=O)C(C)(C)c2ccccc21 |  | -11.7% [at 60.1 µM]
4 | COc1ccc(CC(N)C(=O)NC2C(O)[C@H](n3cnc4c(N(C)C)ncnc43)O[C@@H]2CO)cc1 (stereo not given in full) |  | 3.17% [at 19.4 µM]
5 | CCNc1ncc2nc(CCc3ccccc3)c(=O)n(-c3ccc(OC)cc3)c2n1 |  | -19% [at 60.1 µM]
6 | COc1ccc(-c2nc3cnc(OC)nc3n(Cc3ccc(F)cc3)c2=O)cc1 |  | 1.16% [at 60.1 µM]
7 | O=C(Nc1cccc(F)c1)N1CC2(CCN(C(=O)c3cnccn3)CC2)C1 |  | 4.72% [at 60.1 µM]
8 | COc1cc(OC)c2c(c1Cl)OC1(C2=O)C(O)=CC(=O)CC1C (stereo not given) |  | -8.8% [at 60.1 µM]
9 | CCN1CCN(C(=O)C2CCN(S(=O)(=O)c3cc(Cl)ccc3Cl)CC2)CC1 |  | -1.71%
10 | CCN(CC)Cc1nc2sc(C)c(C)c2c(=O)[nH]1 |  | 3.84%
11 | O=[N+]([O-])c1ccc(/C=C/c2ccc3cccnc3c2)cc1 |  | -22.8%
12 | CC(C)c1ccc2c(c1)c(SC(C)(C)C)c(CC(C)(C)C(=O)O)n2Cc1ccc(Cl)cc1 | 29.9 µM (active) and 79.4 µM (active) | 
13 | Cc1ccccc1NC(=O)Cn1c(=O)n(CCc2ccccc2)c(=O)c2ccccc21 |  | 2.94%
14 | COc1cc2nc(N3CCCN(C)CC3)nc(NC3CC3)c2cc1OC |  | 9.12%
15 | Cc1cc(C(=O)OCC(=O)NCc2ccco2)c(C)n1-c1ccccc1 | 79.4 µM (active) | 
16 | O=c1nc2s/c(=C\c3ccco3)c(=O)n2nc1Cc1ccccc1 | 31.6 µM (active) | 
17 | CCCCC/C=C\C/C=C\CCCCCCCCCC(=O)O |  | 1.81% [at 19.4 µM]
18 | Nc1ncn(C2OC(CO)C(O)C2O)c(=O)n1 (stereo not given) |  | 0% [at 60.1 µM]
19 | O=C(O)c1ccc(/C=C2/SC(=S)N(c3cccc(C(F)(F)F)c3)C2=O)cc1 |  | -8.36% [at 12 µM]
20 | COc1ccc(C2(C#N)CCC(C(=O)O)CC2)cc1OC1CCCC1 (stereo not given) |  | 1.33% [at 19.4 µM]
21 | Cc1csc[n+]1CCC1CCCCC1 |  | -13.7%
22 | O=C(c1cccc(F)c1)N1CCC2(CCCN(Cc3ccncc3)C2)CC1 |  | -4.21% [at 60.1 µM]

Row | Compound | Potency | activity, negative = inhibition
23 | Cc1ccc(N=C2NC(=O)/C(=C/C=C/c3ccco3)S2)cc1C | 28.2 µM (active) | 
24 | C=C(C)C1CC=C(C)C(O)C1 (stereo not given) |  | -10.7% [at 60.1 µM]
25 | CCOc1ccc(NC(=O)c2ccc(NC(=O)COC(=O)c3ccc(NC(=O)CC#N)cc3)cc2)cc1 | 22.4 µM (active) | 
26 | CSc1n[nH]c(-c2ccco2)n1 |  | -8.42%
27 | O=C(Nc1ccc(Cl)cc1)c1cnn2c1NC(=C1CC1)C=C2C(F)F |  | -0.0234%
28 | CC(C)C(NS(=O)(=O)c1ccc(-c2ccc(Br)cc2)cc1)C(=O)O (stereo not given) |  | 8.76% [at 60.1 µM]
29 | CN=C1S/C(=C\c2c(OC)cc(OC)cc2OC)C(=O)N1C |  | 3.05%
30 | N#Cc1ccc(CN2CCCC3(CCN(C(=O)c4ccco4)CC3)C2)cc1 |  | 7.12% [at 60.1 µM]
31 | O=C(c1ccncc1)N1CCC2(CCN(Cc3cc(C(F)(F)F)cc(C(F)(F)F)c3)CC2)CC1 |  | -13% [at 60.1 µM]
32 | OCCN1CCN(CC/C=C2\c3ccccc3Sc3ccc(C(F)(F)F)cc32)CC1 |  | -8.78% [at 12 µM]
33 | COc1ccc(OC)c([C@H](O)CNC(=O)CN)c1 |  | -13.4% [at 19.4 µM]
34 | COc1cc(OC)c(OC)cc1/C=C1\C=Cc2ccccc21 |  | -11.4%
35 | C/C=C/C=N/NC(=O)c1ccncc1 |  | -3.32% [at 19.4 µM]
36 | Cc1cccc(C(=O)NC(=S)N2CCN(c3ccc([N+](=O)[O-])cc3)CC2)c1 |  | -12.7%
37 | O=C(CSc1nc2ccccc2c(=O)[nH]1)Nc1nc(-c2ccc(Br)cc2)cs1 | 20 µM (active) | 
38 | COc1ccccc1Nc1cc(C(=O)NCCCN(C)C2CCCCC2)c2ccccc2n1 |  | 7.65%
39 | CN(Cc1ccco1)c1ncncc1-c1ccoc1 |  | -13.8% [at 60.1 µM]
40 | Clc1ccccc1CSc1nnc(-c2ccco2)c(-c2ccco2)n1 | 35.5 µM (active) | 
41 | CC(=O)OCC(=O)C1CCC2C3CCC4=CC(=O)CC[C@@]4(C)C3CC[C@]12C (stereo not given in full) |  | -6.68% [at 60.1 µM]
42 | O=C1NN(c2ccccc2)C(=O)/C1=C/c1ccc(-c2cccc(C(=O)O)c2)o1 | 44.7 µM (active) | 
43 | COC1=C/C(=C/c2c(N)n3nc(CC(=O)N4CCOCC4)sc3nc2=O)C=CC1=O | 79.4 µM (active) | 
44 | COc1ccc(NC(=O)COCc2cc(-c3ccco3)on2)cc1 |  | -8.34% [at 60.1 µM]

Row | Compound | Potency | activity, negative = inhibition
45 | Cc1nnc2n1N=C(c1ccc3c(c1)NC(=O)CO3)CS2 |  | 5.52%
46 | CCN(C(=O)COC(=O)/C=C/c1nc2ccccc2s1)C1CCS(=O)(=O)C1 (stereo not given) |  | 6.34%
47 | COc1ccccc1CNc1nc(-c2c(C)noc2C)nc2ccccc12 |  | -6.77% [at 60.1 µM]
48 | CO/N=C(\C(=O)N[C@@H]1C(=O)N2C(C(=O)O)=C(COC(C)=O)CS[C@H]12)c1csc(N)n1 (stereo in doubt) | 35.5 µM (active) and 79.4 µM (active) and 39.8 µM (active) | 
49 | O=C1/C(=C\c2ccc([N+](=O)[O-])cc2)CS(=O)(=O)C/C1=C/c1ccc([N+](=O)[O-])cc1 | 79.4 µM (active) | 
50 | CC1CCN(C(=O)COC(=O)CCC(=O)c2cccs2)CC1 |  | -7.82%
51 | Cc1c(C)n(Cc2ccc(Cl)cc2)c2ccc(C(=O)N3CCN(c4ccccc4F)CC3)cc12 |  | -26.9%
52 | COc1ccc(C(=O)N2CCC3(CC2)CCN(c2ccccn2)CC3)cc1 |  | 14.4% [at 60.1 µM]
53 | O=C(O)c1c(Br)c(Br)c(Br)c(Br)c1C1c2ccc(O)cc2Oc2cc(O)ccc21 | 1.12 µM (active) | 
54 | NC(=O)C[n+]1cccc(C(N)=O)c1 |  | -6.13%
55 | O=C(CSC(=S)N1CCCCC1)c1c(F)cccc1F |  | 7.44%
56 | Cn1c(N)c(C(=O)COC(=O)c2ccccc2NCc2ccco2)c(=O)n(C)c1=O |  | 6.37%
57 | CCN1CCN(c2ccc(/C=C/c3ccnc4ccccc34)cc2)CC1 |  | -8.38%
58 | H-EHIPA-OH |  | 17.2% [at 60.1 µM]
59 | CN1CCN(/[N+]([O-])=N/Oc2ccc([N+](=O)[O-])cc2[N+](=O)[O-])CC1 |  | -12%
60 | O=C1C[C@H]2C=CCc3cccc(c32)CN1Cc1ccccc1 |  | 11.4%
61 | Cc1nc2cnc(Oc3cccc(Cl)c3)nc2n(C2CC2)c1=O |  | -4.2% [at 60.1 µM]
62 | C=C1C(=CC=C2CCC[C@@]3(C)[C@@H]2CC[C@H]3[C@H](C)CCCC(C)C)C[C@@H](O)C[C@@H]1O |  | -13.8% [at 19.4 µM]
63 | O=P(O)(O)OC[C@H](O)CO |  | -2.79% [at 60.1 µM]
64 | C=C1C=C(C)n2ncc(C(=O)Nc3ccccc3O)c2N1 |  | -24.3%
65 | CCC(C)Cn1c(O)cc2nn(-c3nc4ccccc4s3)c(=O)c-2c1C (stereo not given) | 25.1 µM (active) | 
66 | CC1(C)CC(=O)c2cc(C(=O)NCc3ccccc3)c(=O)[nH]c2C1 |  | -5.36%

Row | Compound | Potency | activity, negative = inhibition
67 | C[C@@H]1O[C@@H](OC[C@H]2O[C@@H](Oc3c(-c4ccc(O)cc4)oc4cc(O)cc(O)c4c3=O)[C@H](O)[C@@H](O)[C@@H]2O)[C@H](O)[C@H](O)[C@H]1O |  | -15.5%
68 | CCOCCOC(=O)C(C)Oc1ccc(Oc2ncc(C(F)(F)F)cc2Cl)cc1 (stereo not given) |  | 0.515% [at 60.1 µM]
69 | CCOC(=O)C1CCCN(C(=O)c2ccc(CS(=O)(=O)c3ccc(Br)cc3)o2)C1 (stereo not given) |  | -1.17%
70 | COc1cc2nc(Cl)nc(NC3CC3)c2cc1OC |  | -19.7%
71 | CC(=O)OC1C([N+]2(C)CCCCC2)C[C@H]2C3CC[C@H]4C[C@H](OC(C)=O)C([N+]5(C)CCCCC5)CC4(C)C3CCC12C (stereo not given in full) |  | -5.47% [at 19.4 µM]
72 | O=C(/C=C/c1cccc(F)c1)NC1CC1 |  | 10.9% [at 19.4 µM]
73 | CN(C)c1ccc(C=Nc2ccc(/C=C/c3ccnc4ccccc34)cc2)cc1 |  | -10.6%
74 | C=CCn1c(=S)[nH]c2scc(-c3ccco3)c2c1=O | 22.4 µM (active) | 
75 | Cc1cccc(-c2cc(=O)c3cc(C)ccc3o2)c1 |  | -11.6% [at 19.4 µM]
76 | COc1cc2nc(C#Cc3nc4cc(OC)c(OC)cc4[nH]3)[nH]c2cc1OC |  | 5.01%
77 | CCOc1ccc(NC(=O)c2ncoc2-c2ccco2)cc1 |  | -6.29% [at 60.1 µM]
78 | CC(C)C1N=C2c3ccccc3N=C(SCC(=O)c3ccc(O)c(O)c3)N2C1=O (stereo not given) | 20 µM (active) | 
79 | O=C(COC(=O)c1cc(S(=O)(=O)N2CCOCC2)ccc1Cl)NCCc1ccccc1 |  | -3.4%
80 | Cc1csc(-c2nc3ccccc3n2C)n1 |  | -4.55% [at 19.4 µM]
81 | COc1c(O)cc2oc(-c3ccc(O)c(O)c3)cc(=O)c2c1O | 5.01 µM (active) and 752 nM (active) | 
82 | Cc1c(CC(=O)N2CCN(C(=O)C3COc4ccccc4O3)CC2)c(=O)oc2c(O)c(O)ccc12 (stereo not given) | 7.08 µM (active) | 
83 | COc1ccccc1C(=O)N/C(=C/c1ccco1)C(=O)Nc1ccc(C(=O)O)cc1 | 50.1 µM (active) | 
84 | COC(=O)[C@@H]1CC2=CC(=O)CC[C@]2(C)[C@@]23O[C@@H]2C[C@@]2(C)[C@@H](CC[C@@]24CCC(=O)O4)[C@H]13 |  | -3.54% [at 60.1 µM]
85 | CCOC(=O)c1ccc(-c2ccc(/C=C(\C#N)C(=O)Nc3ccc(OCC)cc3)o2)cc1 |  | 1.52%
